According to PubChem BioAssay AID1159580 (chemical genetic matrix, 2015):
Values joined by “and” are separate entries in the source; they are usually repeats but may differ in a detail not shown here. Equal entries are not always repeated. The campaign covered roughly 5,500 compounds. About 2,000 (36%) were called active. About 18% were inconclusive and are not listed. No stated cut-off is given here; in the data, active means normalized growth mostly below about 0.91 (no sharp cut-off); inconclusive means no clear call, values can overlap the other calls; inactive means mostly above about 0.92. Some of the results follow.

Assay: chemical genetic growth profiling, strain panel (AID 1159580);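 further: tested at 20 µM; growth read once vehicle control cultures reached saturation at 30 °C; 1 = growth at the plate median or of vehicle wells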
Conditions: S. cerevisiae deletion strains, growth OD

Measured: normalized growth

Cn1c(=O)c2c(ncn2CCO)n(C)c1=O
inactive: locus YAL013W, strain DEP1, stronger effect = lower value 1 | locus YAL021C, strain ccr4, stronger effect = lower value 1.02 | locus YAL026C, strain drs2, stronger effect = lower value 1.02 | locus YAL030W, strain snc1, stronger effect = lower value 1.02 | locus YBL061C, strain skt5, stronger effect = lower value 1.03 | locus YBR009C, strain hhf1, stronger effect = lower value 1.02 | locus YBR021W, strain FUR4, stronger effect = lower value 1.04 | locus YBR023C, strain chs3, stronger effect = lower value 1.01 | locus YBR171W, strain sec66, stronger effect = lower value 1.03 | locus YBR229C, strain ROT2, stronger effect = lower value 1 | locus YBR231C, strain swc5, stronger effect = lower value 1.02 | locus YBR279W, strain paf1, stronger effect = lower value 1.02 | locus YCL011C, strain gbp2, stronger effect = lower value 1.02 | locus YCL016C, strain dcc1, stronger effect = lower value 1.01 | locus YCL029C, strain bik1, stronger effect = lower value 1.02 | locus YCL061C, strain MRC1, stronger effect = lower value 1.02 | locus YCL069W, strain vba3, stronger effect = lower value 1.02 | locus YCR088W, strain abp1, stronger effect = lower value 1.02 | locus YDL005C, strain med2, stronger effect = lower value 1.02 | locus YDL035C, strain GPR1, stronger effect = lower value 0.997 | locus YDL040C, strain nat1, stronger effect = lower value 1.01 | locus YDL074C, strain BRE1, stronger effect = lower value 1.04 | locus YDL101C, strain DUN1, stronger effect = lower value 1.02 | locus YDL134C, strain PPH21, stronger effect = lower value 1 | locus YDL185W, strain tfp1, stronger effect = lower value 1 | locus YDL192W, strain arf1, stronger effect = lower value 1.01 | locus YDR001C, strain nth1, stronger effect = lower value 1.02 | locus YDR069C, strain doa4, stronger effect = lower value 1.03 | locus YDR101C, strain arx1, stronger effect = lower value 1.01 | locus YDR137W, strain rgp1, stronger effect = lower value 1.04 | locus YDR150W, strain NUM1, stronger effect = lower value 1 | locus YDR159W, strain sac3, stronger effect = lower value 1.02 | locus YDR162C, strain NBP2, stronger effect = lower value 1.01 | locus YDR195W, strain ref2 0.995 | locus YDR297W, strain sur2, stronger effect = lower value 1 | locus YDR318W, strain mcm21, stronger effect = lower value 1 | locus YDR334W, strain swr1, stronger effect = lower value 1.02 | locus YDR335W, strain msn5, stronger effect = lower value 1.02 | locus YDR388W, stronger effect = lower value 0.998 | locus YDR392W, strain spt3, stronger effect = lower value 1.03 | locus YDR502C, strain sam2, stronger effect = lower value 0.978 | locus YEL003W, strain gim4, stronger effect = lower value 1.02 | locus YEL037C, strain rad23, stronger effect = lower value 1.05 | locus YEL061C, strain CIN8 (second series), stronger effect = lower value 1.02 | locus YEL061C, strain CIN8, stronger effect = lower value 1 | locus YER015W, strain faa2, stronger effect = lower value 1.02 | locus YER016W, strain bim1, stronger effect = lower value 1.01 | locus YER110C, stronger effect = lower value 1.01 | locus YER111C, strain swi4, stronger effect = lower value 1.03 | locus YER155C, strain BEM2 (second series), stronger effect = lower value 1.04 | locus YER155C, strain BEM2, stronger effect = lower value 1.01 | locus YER167W, strain BCK2, stronger effect = lower value 0.979 | locus YFR010W, strain ubp6, stronger effect = lower value 1.02 | locus YGL078C, strain dbp3, stronger effect = lower value 0.994 | locus YGL086W, strain mad1, stronger effect = lower value 0.986 | locus YGL167C, strain pmr1, stronger effect = lower value 1.02 | locus YGL173C, strain kem1, stronger effect = lower value 1.03 | locus YGL227W, strain vid30, stronger effect = lower value 1 | locus YGL240W, strain doc1, stronger effect = lower value 1.02 | locus YGL248W, strain PDE1, stronger effect = lower value 1.01 | locus YGL253W, strain hxk2, stronger effect = lower value 1.02 | locus YGR078C, strain PAC10, stronger effect = lower value 1.02 | locus YGR135W, strain pre9, stronger effect = lower value 0.971 | locus YGR229C, strain SMI1, stronger effect = lower value 0.99 | locus YGR252W, strain gcn5, stronger effect = lower value 0.912 | locus YHR013C, strain ard1, stronger effect = lower value 1.04 | locus YHR027C, strain rpn1, stronger effect = lower value 1 | locus YHR030C, strain SLT2, stronger effect = lower value 0.999 and 0.984 | locus YHR079C, strain IRE1 (second series), stronger effect = lower value 1.01 | locus YHR079C, strain IRE1, stronger effect = lower value 0.974 | locus YHR094C, strain hxt1, stronger effect = lower value 0.998 | locus YHR129C, strain ARP1, stronger effect = lower value 1.02 | locus YHR142W, strain chs7, stronger effect = lower value 1.02 | locus YHR200W, strain rpn10, stronger effect = lower value 0.994 | locus YIL066C, strain RNR3, stronger effect = lower value 1.01 | locus YIL073C, strain SPO22, stronger effect = lower value 0.927 | locus YIL125W, strain kgd1, stronger effect = lower value 0.988 | locus YIR030C, strain dcg1, stronger effect = lower value 1.01 | locus YJL092W, strain hpr5, stronger effect = lower value 1.02 | locus YJL095W, strain BCK1 (second series), stronger effect = lower value 1 | locus YJL095W, strain BCK1, stronger effect = lower value 1.04 and 0.969 | locus YJL115W, strain asf1, stronger effect = lower value 1.02 | locus YJL129C, strain trk1, stronger effect = lower value 1.04 | locus YJL134W, strain LCB3, stronger effect = lower value 1.01 | locus YJL154C, strain vps35, stronger effect = lower value 1.02 | locus YJL164C, strain tpk1, stronger effect = lower value 1.02 | locus YJL166W, strain qcr8, stronger effect = lower value 1.02 | locus YJL168C, strain set2, stronger effect = lower value 1.01 | locus YJL187C, strain SWE1 (second series), stronger effect = lower value 1.03 | locus YJL187C, strain SWE1, stronger effect = lower value 1.01 | locus YJR043C, strain POL32, stronger effect = lower value 1.03 | locus YJR066W, strain TOR1, stronger effect = lower value 0.909
